For 14 molecules, growth inhibition results are on record in PubChem BioAssay (NCI).

Values joined by “and” are separate entries in the source; they are usually repeats but may differ in a detail not shown here. Equal values may be shown once. About 79,000 compounds went through this panel and 15% of them were active in at least one assay; those are over-represented in the sample as a whole. Some structures have more than one record in an assay (separate samples or runs), and their calls can disagree. Active and inactive are the calls of the source. No stated cut-off is given here; in the data, active means growth inhibition above about 70%; inactive means the rest.

The test can be described thus: NCI Yeast Anticancer Drug Screen. Data for the rad50 strain (AID 155).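 Further: 0% = growth of vehicle-only cultures of the same strain.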 As to conditions: S. cerevisiae rad50 strain growth inhibition; at 50.0 µM; stronger effect = higher value. An outline of the steps: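 Yeast carrying a defined DNA repair defect were exposed to test compounds, and growth was compared with vehicle-treated controls to give percent inhibition.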
For the molecule `Cc1ccc(NCCN(C)C)c2c(=O)c3cc(O)ccc3sc12`, the growth inhibition is 88.7% (active).
For `N#CC1(C2SCCS2=O)C2=C(C(=O)c3ccccc3C2=O)N2CCCC21` (centres undefined) the value was 76.8% (active); for `CCN(CC)CCC(=O)/C=C/c1ccccc1`, 99.3% (active) and 29.2% (inactive).
The figure for `CC1(O)Cc2c(O)c3c(c(O)c2CC1O)C(=O)C=CC3=O` (centres undefined) is 72.2% (active); for `Cc1ccc2c(c1)C1(C)OC(C=CC1=O)O2` (centres undefined) it is 88.2% (active); for `Fc1cccc(CSC(=S)Nc2ccc(F)c(F)c2)c1` it is 99.6% (active).
For `CCN(CCO)CCNc1ccc(C)c2sc3ccccc3c(=O)c12`, the growth inhibition is 88.2% (active).
In the case of `Cc1n(-c2ccccc2)c2c([n+]1Cc1ccc([N+](=O)[O-])cc1)C(=O)c1ccccc1C2=O`, the growth inhibition is 85.2% (active).
The figure for `CC(=O)OC1COC(n2c(N)c(C#N)c(-c3ccccc3)c(C#N)c2=S)C(OC(C)=O)C1OC(C)=O` (centres undefined) is 25.8% (inactive) and 46% (inactive).
The figure for `O=c1[nH]c2cc([N+](=O)[O-])ccc2nc1/C=C(\O)c1ccc([N+](=O)[O-])cc1` is 54.2% (inactive) and -3.6% (inactive); for `Cc1n(Cc2ccccc2)c2c([n+]1C)C(=O)c1ccccc1C2=O` it is 86.2% (active).
For `CS(=O)(=O)OCCN(CCOS(C)(=O)=O)c1ccc(C=Nc2ccc(-c3csc(Cc4ccccc4)n3)cc2)c(Cl)c1` the value was 71.2% (active); for `CCCCCCCCCCS(=O)CC(CO)NC(=O)/C=C/c1c(C)[nH]c(=O)[nH]c1=O` (centres undefined), 86.2% (active).
Turning to `C/C(=N\O)c1cc(Br)cc([N+](=O)[O-])c1O`, the growth inhibition is 6.45% (inactive).
